Reference: ChEMBL document CHEMBL3988442, “University of Dundee, Small-Polar-MMV Screening Library” (2021)
For some assays here: Results with a measured potency or affinity are listed apart.

How the values were obtained:
Parameters in all cases: scale not given: direction of the effect not stated beside the values
[1] = biological target: Protein translocase subunit SecA (Escherichia coli (strain K12)) (UniProt P10408); assay: Assay to Identify E. coli SecA ATPase Inhibitors; assay type: functional; settings: 30 µM
[2] = biological target: T1, Ubiquitin-activating enzyme e1, putative (Leishmania donovani (strain BPK282A1)) (UniProt E9BSI1); assay: Leishmania donovani Ubiquitin Activating Enzyme (LdE1); assay type: functional; settings: 30 µM
T1 sequence (whole entry): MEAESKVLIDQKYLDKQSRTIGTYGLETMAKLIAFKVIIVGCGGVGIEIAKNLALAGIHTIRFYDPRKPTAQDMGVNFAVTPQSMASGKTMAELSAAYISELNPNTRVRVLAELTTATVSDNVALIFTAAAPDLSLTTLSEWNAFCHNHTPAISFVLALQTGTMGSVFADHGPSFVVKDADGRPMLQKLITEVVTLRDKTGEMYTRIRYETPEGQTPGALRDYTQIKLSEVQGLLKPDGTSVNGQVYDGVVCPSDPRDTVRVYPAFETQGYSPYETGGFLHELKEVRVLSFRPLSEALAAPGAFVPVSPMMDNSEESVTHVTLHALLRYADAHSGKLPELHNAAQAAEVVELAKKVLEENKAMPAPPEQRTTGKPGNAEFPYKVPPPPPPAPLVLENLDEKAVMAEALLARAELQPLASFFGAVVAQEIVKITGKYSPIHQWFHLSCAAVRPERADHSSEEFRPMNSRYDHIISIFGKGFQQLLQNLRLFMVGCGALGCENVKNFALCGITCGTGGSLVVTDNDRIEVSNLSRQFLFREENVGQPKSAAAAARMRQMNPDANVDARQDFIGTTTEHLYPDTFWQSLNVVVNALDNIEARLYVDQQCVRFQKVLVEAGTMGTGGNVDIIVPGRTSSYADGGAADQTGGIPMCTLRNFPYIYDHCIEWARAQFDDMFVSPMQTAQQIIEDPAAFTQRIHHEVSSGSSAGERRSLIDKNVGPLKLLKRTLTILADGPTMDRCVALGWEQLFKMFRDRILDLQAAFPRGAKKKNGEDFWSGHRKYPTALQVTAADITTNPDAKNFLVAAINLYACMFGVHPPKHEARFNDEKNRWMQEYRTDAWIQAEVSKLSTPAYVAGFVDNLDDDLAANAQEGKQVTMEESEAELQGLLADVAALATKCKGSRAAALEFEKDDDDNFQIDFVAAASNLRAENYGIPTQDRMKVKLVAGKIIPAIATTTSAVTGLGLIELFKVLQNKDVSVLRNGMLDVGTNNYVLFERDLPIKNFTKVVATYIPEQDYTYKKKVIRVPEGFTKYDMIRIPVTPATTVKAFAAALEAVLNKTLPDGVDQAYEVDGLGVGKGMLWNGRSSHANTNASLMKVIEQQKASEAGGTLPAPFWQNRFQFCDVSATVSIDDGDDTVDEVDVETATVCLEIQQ

[3] = biological target: AMP-activated protein kinase, AMPK (Homo sapiens) (UniProt P54646+O43741+P54619+Q9UGJ0+Q9Y478+Q13131+Q9UGI9); assay: AMP-dependent Kinase enzyme assay. An in vitro enzyme assay that detects ADP turnover that is directly proportional to AMPK activity. This uses naive AMPK that is activated during the assay with MK-8722; assay type: functional; settings: 30 µM
[4] = biological target: Sialic acid-binding Ig-like lectin 9 (Homo sapiens) (UniProt Q9Y336); assay: Hs-Siglec9 ALPHAscreen SOP 20170721; settings: 10 µM
Trypanosoma cruzi = assay: Trypanosoma cruzi phosphomannomutase and mannose-1-phosphate guanylyltransferase assay; assay type: functional; settings: 10 µM
[5] = biological target: T2, Arginase-2, mitochondrial (Homo sapiens) (UniProt P78540); assay: in vitro enzyme assay to detect the production of urea directly proportional to the activity of Arginase II; assay type: functional; settings: 33.3 µM; also: in the data most compounds retested in dose-response had high values
T2 sequence (whole entry): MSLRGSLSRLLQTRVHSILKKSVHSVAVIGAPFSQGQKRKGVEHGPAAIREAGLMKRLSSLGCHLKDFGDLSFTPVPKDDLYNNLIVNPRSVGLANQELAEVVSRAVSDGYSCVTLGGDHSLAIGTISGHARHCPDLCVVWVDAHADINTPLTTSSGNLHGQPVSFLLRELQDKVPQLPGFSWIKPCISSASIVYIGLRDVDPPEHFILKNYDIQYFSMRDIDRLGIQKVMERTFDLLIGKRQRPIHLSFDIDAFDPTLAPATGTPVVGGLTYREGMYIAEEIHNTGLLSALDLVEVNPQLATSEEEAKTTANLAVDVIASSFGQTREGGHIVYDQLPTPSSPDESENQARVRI

[6] = biological target: T3, Proteasome subunit beta (Trypanosoma cruzi) (UniProt O96673); assay: Trypanosoma cruzi proteasome chymotrypsin-like activity (TcProtChymo) assay.; also: in the data most compounds retested in dose-response had high values; assay type: functional; settings: 9.37 µM
T3 sequence (whole entry): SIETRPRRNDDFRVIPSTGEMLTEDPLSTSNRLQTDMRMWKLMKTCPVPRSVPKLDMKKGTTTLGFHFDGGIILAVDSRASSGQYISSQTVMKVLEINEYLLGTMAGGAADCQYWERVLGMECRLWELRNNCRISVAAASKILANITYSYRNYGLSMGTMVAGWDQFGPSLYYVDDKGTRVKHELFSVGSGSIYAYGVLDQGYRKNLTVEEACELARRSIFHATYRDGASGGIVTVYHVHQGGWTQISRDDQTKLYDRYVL

Homo sapiens = species on record: Homo sapiens; assay: To identify inhibition of the IFN signalling (Jak-Stat) pathway via expression of an eGFP reporter gene under the control of an IFN-stimulated response element (ISRE) containing MxA promoter.; assay type: functional; settings: 30 µM
[7] = biological target: T4, Tyrosyl-tRNA synthetase, putative (Trypanosoma cruzi (strain CL Brener)) (UniProt Q4DSP6); assay: Trypanosoma cruzi tyrosyl tRNA synthetase (TcYRS) _High Tyrosine SOP; assay type: functional; settings: 30 µM; also: in the data most compounds retested in dose-response had high values
T4 sequence (whole entry): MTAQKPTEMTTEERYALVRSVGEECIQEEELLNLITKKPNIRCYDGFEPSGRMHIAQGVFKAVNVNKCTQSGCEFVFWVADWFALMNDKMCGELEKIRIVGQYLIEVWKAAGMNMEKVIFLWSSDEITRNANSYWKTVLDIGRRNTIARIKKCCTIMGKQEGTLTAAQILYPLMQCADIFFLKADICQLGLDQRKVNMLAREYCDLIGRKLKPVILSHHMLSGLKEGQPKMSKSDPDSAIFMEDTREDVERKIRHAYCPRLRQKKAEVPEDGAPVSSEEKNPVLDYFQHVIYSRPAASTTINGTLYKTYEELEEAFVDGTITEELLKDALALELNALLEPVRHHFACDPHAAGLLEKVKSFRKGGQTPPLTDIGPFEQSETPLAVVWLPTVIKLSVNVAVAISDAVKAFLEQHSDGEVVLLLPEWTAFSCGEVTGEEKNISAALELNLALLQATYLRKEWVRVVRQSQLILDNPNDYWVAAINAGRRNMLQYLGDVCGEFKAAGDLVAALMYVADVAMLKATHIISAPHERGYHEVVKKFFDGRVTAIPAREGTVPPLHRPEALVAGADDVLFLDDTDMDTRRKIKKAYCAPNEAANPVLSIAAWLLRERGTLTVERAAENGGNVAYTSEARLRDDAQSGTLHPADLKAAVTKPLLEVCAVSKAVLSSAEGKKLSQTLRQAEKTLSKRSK

[8] = biological target: T4, Tyrosyl-tRNA synthetase, putative (Trypanosoma cruzi (strain CL Brener)); assay: Trypanosoma cruzi tyrosyl tRNA synthetase (TcYRS) SOP; assay type: functional; settings: 30 µM
[9] = biological target: Chromo domain-containing protein 1 (Saccharomyces cerevisiae (strain ATCC 204508 / S288c) (Baker's yeast)) (UniProt P32657); assay: ScCHD-1 Enzyme Inhibition Assay; assay type: functional; settings: 30 µM; also: in the data most compounds retested in dose-response had high values
Sequence of Chromo domain-containing protein 1 (Saccharomyces cerevisiae (strain ATCC 204508 / S288c) (Baker's yeast)) (P32657 whole entry, the tested form may be a part): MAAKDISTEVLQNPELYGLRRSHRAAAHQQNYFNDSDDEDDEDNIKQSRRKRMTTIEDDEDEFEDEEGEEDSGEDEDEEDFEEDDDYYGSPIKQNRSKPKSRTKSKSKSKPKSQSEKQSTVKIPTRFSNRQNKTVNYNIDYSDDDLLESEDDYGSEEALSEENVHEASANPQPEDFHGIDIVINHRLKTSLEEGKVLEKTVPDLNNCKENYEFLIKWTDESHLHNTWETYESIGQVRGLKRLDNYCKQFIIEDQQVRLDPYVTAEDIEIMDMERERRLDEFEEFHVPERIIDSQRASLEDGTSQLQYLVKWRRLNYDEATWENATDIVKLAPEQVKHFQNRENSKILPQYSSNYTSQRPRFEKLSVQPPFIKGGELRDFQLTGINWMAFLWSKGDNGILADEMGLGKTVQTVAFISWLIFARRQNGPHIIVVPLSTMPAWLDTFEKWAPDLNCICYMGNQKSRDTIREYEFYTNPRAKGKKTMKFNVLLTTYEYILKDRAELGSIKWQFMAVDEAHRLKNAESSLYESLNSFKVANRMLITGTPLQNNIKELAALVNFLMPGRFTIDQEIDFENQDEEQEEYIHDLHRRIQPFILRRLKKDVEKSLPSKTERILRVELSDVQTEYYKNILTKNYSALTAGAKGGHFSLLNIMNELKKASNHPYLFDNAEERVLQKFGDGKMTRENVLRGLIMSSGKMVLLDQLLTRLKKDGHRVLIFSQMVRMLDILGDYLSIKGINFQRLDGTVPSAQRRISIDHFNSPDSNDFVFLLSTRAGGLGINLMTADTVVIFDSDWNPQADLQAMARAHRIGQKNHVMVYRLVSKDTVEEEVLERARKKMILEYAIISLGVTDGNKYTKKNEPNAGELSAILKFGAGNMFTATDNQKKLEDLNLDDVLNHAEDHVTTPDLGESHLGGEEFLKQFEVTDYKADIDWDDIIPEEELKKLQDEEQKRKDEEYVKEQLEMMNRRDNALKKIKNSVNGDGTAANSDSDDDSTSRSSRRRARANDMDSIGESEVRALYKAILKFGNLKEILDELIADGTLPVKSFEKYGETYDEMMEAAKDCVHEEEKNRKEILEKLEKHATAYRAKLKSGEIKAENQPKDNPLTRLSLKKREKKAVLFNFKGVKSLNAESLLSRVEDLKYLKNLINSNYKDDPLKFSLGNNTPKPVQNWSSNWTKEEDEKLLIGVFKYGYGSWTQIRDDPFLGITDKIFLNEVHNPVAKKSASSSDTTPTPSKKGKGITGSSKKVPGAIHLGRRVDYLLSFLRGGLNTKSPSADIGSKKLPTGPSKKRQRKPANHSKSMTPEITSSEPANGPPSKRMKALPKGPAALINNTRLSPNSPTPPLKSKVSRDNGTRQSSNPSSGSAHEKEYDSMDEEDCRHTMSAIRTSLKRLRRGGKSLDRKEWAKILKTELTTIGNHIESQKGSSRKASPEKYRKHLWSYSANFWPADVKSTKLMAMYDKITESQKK

Sequence of Sialic acid-binding Ig-like lectin 9 (Homo sapiens) (Q9Y336 whole entry): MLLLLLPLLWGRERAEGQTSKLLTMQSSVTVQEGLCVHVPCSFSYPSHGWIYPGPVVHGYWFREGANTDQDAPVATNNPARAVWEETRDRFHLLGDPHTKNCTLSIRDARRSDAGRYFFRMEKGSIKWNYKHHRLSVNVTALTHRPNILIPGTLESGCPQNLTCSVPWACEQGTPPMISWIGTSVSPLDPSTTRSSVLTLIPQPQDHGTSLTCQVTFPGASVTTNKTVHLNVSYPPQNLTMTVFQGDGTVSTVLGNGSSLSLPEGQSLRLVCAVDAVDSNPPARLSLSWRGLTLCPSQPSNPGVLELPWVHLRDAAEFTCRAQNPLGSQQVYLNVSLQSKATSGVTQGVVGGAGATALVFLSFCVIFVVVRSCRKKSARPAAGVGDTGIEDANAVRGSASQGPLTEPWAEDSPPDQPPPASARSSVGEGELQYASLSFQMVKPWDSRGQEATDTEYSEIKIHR
Sequence of Protein translocase subunit SecA (Escherichia coli (strain K12)) (P10408 whole entry): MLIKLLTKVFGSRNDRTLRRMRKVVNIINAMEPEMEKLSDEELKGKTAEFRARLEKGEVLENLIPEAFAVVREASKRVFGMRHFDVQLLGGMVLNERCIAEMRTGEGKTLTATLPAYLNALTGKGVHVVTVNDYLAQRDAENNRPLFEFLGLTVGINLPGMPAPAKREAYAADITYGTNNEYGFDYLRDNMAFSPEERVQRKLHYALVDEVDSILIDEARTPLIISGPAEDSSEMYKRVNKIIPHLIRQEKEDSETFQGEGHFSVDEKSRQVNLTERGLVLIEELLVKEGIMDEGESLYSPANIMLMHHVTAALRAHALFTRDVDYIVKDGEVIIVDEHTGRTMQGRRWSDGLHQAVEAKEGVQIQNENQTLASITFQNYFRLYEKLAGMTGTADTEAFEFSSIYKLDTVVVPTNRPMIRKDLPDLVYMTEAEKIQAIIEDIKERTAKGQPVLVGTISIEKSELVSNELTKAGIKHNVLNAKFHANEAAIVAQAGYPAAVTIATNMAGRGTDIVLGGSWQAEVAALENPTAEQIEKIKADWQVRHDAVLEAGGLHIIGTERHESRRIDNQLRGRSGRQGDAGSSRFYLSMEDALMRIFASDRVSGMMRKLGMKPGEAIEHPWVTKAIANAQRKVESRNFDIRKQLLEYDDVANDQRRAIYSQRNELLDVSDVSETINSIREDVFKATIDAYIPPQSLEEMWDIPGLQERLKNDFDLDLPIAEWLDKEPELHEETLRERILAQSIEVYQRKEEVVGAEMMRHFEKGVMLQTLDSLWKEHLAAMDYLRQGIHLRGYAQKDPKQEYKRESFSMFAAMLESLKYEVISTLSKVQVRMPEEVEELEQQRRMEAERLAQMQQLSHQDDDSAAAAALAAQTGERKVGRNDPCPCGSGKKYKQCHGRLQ

SMILES	Percent Effect [1] [%]	Percent Effect [2] [%]	Percent Effect [3] [%]	Percent Effect [4] [%]	Percent Effect (Trypanosoma cruzi) [%]	Percent Effect [5] [%]	Percent Effect [6] [%]	Percent Effect (Homo sapiens) [%]	Percent Effect [7] [%]	Percent Effect [8] [%]	Percent Effect [9] [%]
CCc1cc(=O)[nH]c2nnc(SCC(=O)OC)n12	0.274	16.4	-5.37	-14.2	3.72	18.2	15.6	-0.951	6.45	17.5	-6.44
CC1CCN(CCCNS(=O)(=O)c2cccc(F)c2)CC1	-4.57	7.79	0.601	5.46	-2.46	-13.8	0.166	-11.1	5.38	13.6	-2.91
Cc1nn(C)c(N2CCOCC2)c1CNC1CCOc2ccccc21 (configuration not stated)	-4.35	10.1	-4.31	8.19	1.04	0.38	2.54	-11.4	7.39	11.4	-3.12
Cc1nc[nH]c1-c1nc2cc(S(=O)(=O)N3CCCC3)ccc2n1C	-4.38	11	12.9	8.67	6.86	20	8.16	24.3	7.53	17.5	-5.76
O=C([C@@H]1CCO[C@@H]2CCN(Cc3cccnc3)C[C@H]21)N1CCCCO1	-2.75	14.7	2.91	5.02	-1.57	-6.51	11.5	17.3	4.23	7.69	-7.97
O=C1N(c2ccc(F)cc2)Cc2nc(=O)n(Cc3cccc(Cl)c3)n21	0.397	-4	8.75	4.81	-5.11	-3.35	5.36	-6.59	-5.29	-2.56	-4.31
Cc1ccccc1C1(C(=O)NCCN2CCCC2)CCOCC1	-0.0334	10.8	-6.54	-0.683	-0.283	-8.42	16.2	20.7	9.36	18.5	-8.78
Cc1ccc(C)c(C(NC(=O)C(C)(C)C)c2cccnc2)c1 (configuration not stated)	-1.95	13	3.34	-1.13	4.63	-0.645	14.3	21.8	4.23	6.41	-10.2
CC(C)c1nnc2n1CCN(CC(=O)Nc1nncs1)C2	-0.203	13	1.97	-3.59	5.19	5.68	8	-15.7	2.86	14.1	-14.6
Cc1ncsc1CN1C[C@@H]2COC[C@]2(COc2ccc(C#N)cn2)C1	-3.44	-5.48	-1.94	1.31	7.74	-3.59	2.31	-1.06	1.04	3.7	2.89
O=C(c1cncc(N2CCC3(CCNCC3)CC2)n1)N1CCCC1	-4.3	18.7	1.16	15.6	5.94	33.9	23.7	12.9	7.1	21	-13.4
CC(C)NS(=O)(=O)c1cc(C(=O)O)cc(-c2ccccc2CN(C)C)c1	-5.51	0	-1.94	-2.62	-6.16	4.22	3	1.46	1.07	3.7	-3.44
COc1ccc(CCC(=O)NC2CCC(O)CC2)cc1OC (configuration not stated)	-5.53	13.2	-3.83	13	-0.654	-3.24	2.12	7.63	2.46	6.17	-1.04
Cc1cc(C)n(CC2CN(CC(=O)NC3CCCC3)CCO2)n1 (configuration not stated)	-8.44	7.79	2.32	-3.15	-8.24	-0.712	2.03	32.3	1.94	2.44	-5.73
COCCN1CC[C@@H](O)[C@@H]1Cc1ccccc1	1.28	6.67	2.24	0.614	-10.4	-8.63	10.7	-7.47	2.12	0	-7.73
CCN(C(=O)CN(C)C(c1cccc(F)c1)c1ccccn1)C1CC1 (configuration not stated)	-1.83	-5.2	-4.08	9.51	6.74	-2.49	2.37	4.69	6.8	7.32	-10.2
Cc1csc(N2CCN(CC(=O)Nc3nncs3)CC2C)n1 (configuration not stated)	-3.67	0	-9.26	8.6	-0.836	-3.88	5.92	9.1	3.96	-1.22	10.3
CCN1CCC(NC(=O)CN2CCCC2Cn2nc(C)cc2C)CC1 (configuration not stated)	-3.31	2.7	-2.56	6.76	-3.3	-5.61	-0.54	3.04	4.43	1.24	0.399
CCN1CCN(C2CCN(Cc3nc4ccccc4o3)CC2)C1=O	-1.89	10.4	0.349	-1.67	1.67	-2.74	14.2	-19	7.62	21.2	-20.3
CN(C)C(=O)Cc1ccc(NC(=O)NC2CCCCC2)cc1	-1.35	-5.41	-1.19	3.35	6.56	-2.86	16	11	1.59	7.32	-0.0586
CC(NC(=O)c1ccc2c(c1)OCC(=O)N2)c1ccccc1F (configuration not stated)	-5.46	18.4	22	2	1.03	-0.719	9.39	-9.89	10.3	18.5	-4.32
Cc1ncccc1Oc1nccnc1C1CCN(C(C)C)CC1	-6.52	6.76	1.33	5.77	0.593	-2.09	2.65	-0.668	-31.2	9.09	-19.2
